Assay outcomes from PubChem BioAssay.
This excerpt belongs to a sample that is enriched for hits.
ALOX12 inh – blocks human arachidonate 12S-lipoxygenase | P18054 | 580,000 tested, 1.1% active | Potency, µM (doses to about 108 µM), for the others: top-dose activity change, negative = inhibition, usual class: inhibitors | purified 12hLO, xylenol orange hydroperoxide absorbance; note: potency is the fitted concentration of half-maximal effect
Target sequence (P18054 whole entry, looked up): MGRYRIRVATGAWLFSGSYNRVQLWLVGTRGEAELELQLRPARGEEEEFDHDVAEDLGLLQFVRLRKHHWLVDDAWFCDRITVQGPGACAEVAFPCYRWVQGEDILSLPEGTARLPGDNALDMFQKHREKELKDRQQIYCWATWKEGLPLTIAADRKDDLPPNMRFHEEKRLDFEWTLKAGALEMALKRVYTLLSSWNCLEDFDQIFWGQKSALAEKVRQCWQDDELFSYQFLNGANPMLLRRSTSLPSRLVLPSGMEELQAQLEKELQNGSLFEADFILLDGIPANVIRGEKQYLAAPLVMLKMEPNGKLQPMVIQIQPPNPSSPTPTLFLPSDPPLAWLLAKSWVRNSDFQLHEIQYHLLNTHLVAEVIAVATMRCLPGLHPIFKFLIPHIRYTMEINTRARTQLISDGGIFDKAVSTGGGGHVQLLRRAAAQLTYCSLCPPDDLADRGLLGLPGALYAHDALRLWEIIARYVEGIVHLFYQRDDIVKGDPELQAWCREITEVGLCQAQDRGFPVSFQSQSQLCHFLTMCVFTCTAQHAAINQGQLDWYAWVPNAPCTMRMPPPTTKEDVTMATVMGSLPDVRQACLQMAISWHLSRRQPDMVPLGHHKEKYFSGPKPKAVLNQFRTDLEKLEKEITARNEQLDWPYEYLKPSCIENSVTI
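Hydroperoxide product was detected by ferrous iron/xylenol orange as the 573 to 405 nm absorbance ratio. Arachidonic acid at 40 uM (final) was turned over for 30 min at room temperature by 150 nM human 12hLO, pH 7.0 Hepes buffer, after 15 min compound preincubation.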
HT1080-NT tox – kills 2HG-producing HT-1080-NT fibrosarcoma cells. 360,000 tested, 1.6% active. Potency, µM (top dose mostly 46.1 µM), for inactives: at the highest dose activity, negative = less viability, hits mostly cytotoxic. AID 686970. HT-1080-NT fibrosarcoma viability, CellTiter-Glo ATP luminescence, 48 h;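 note: NT is the 2HG producing partner of a matched IDH1 knockdown line; potency is the fitted concentration of half-maximal effect; 0% = DMSO-treated cells and -100% = media-only wells without cells; nearly all actives have a fitted effect of over 55% in size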
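HT-1080-NT; 750 cells/well; 5% FBS RPMI; 48 h compound, 37 degrees C; CellTiter-Glo luminescence; curve fitting and curve-class assignment.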
HT1080 IDH1KD tx – HT-1080 IDH1 knockdown cell toxicity (counter line) | Potency, µM (doses to about 46.1 µM), for the others: at the top dose activity, negative = toxicity, most hits filed as cytotoxic | HT-1080 IDH1 knockdown viability, ATP luminescence, 48 h | 360,000 tested, 2% active | AID 686971;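 note: potency is the fitted concentration of half-maximal effect; 0% = DMSO wells and -100% = cell-free medium wells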
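Viability of IDH1-knockdown HT-1080 fibrosarcoma cells was assessed by CellTiter-Glo after 48 h at 37 °C with titrated compound; concentration-effect curves were classified by fit quality and response size.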
IL-1B inflam inh – inflammasome signaling inhibition, IL-1 beta readout; THP-1 LPS/ATP IL-1B secretion, AlphaLISA, 16 h; stronger effect = lower value; activity change, % at 57.5 µM; 360,000 tested, 4.7% active; AID 743279; in the data active = activity change below about -50%; inconclusive = mostly about -30% to -49%
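THP-1 cells pretreated 1 hr with compounds (up to 57.5 uM final), then stimulated with LPS (250 ng/mL final) plus ATP (1.25 mM final); secreted IL-1B measured by AlphaLISA after 16 hr, decreased signal indicating inhibition.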
DT40 TDP1 CPT – growth inhibition of DT40 Tdp1-/-;hTDP1 cells with camptothecin (screen for TDP1 inhibitors) | Potency, µM (doses to about 46.2 µM), without a hit: at the highest dose activity change, negative = growth inhibition, usual class: inhibitors | AID 686979 | 420,000 tested, 12% active | chicken DT40 Tdp1-/-;hTDP1 cells + 20 nM CPT, ATP luminescence, 48 h; note: potency is the fitted concentration of half-maximal effect; nearly all actives have a fitted effect of over 55% in size
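Chicken DT40 Tdp1-/- cells complemented with human TDP1, 400 cells/well, exposed to compounds plus 20 nM camptothecin for at least 48 h at 37 C; viability read as ATP content by CellTiter-Glo luminescence.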
DT40 TDP1 no CPT – qHTS for Inhibitors of human tyrosyl-DNA phosphodiesterase 1 (TDP1): qHTS in cells in absence of CPT; DT40 Tdp1-/- hTDP1 cells, no CPT, ATP luminescence, 48 h; Potency, µM (doses to about 46.2 µM), inactives show at the highest dose activity change, negative = growth inhibition, most hits filed as inhibitors; 420,000 tested, 15% active; AID 686978, 2013; note: potency is the fitted concentration of half-maximal effect; nearly all actives have a fitted effect of over 55% in size
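DT40 Tdp1-/-;hTDP1 cells, no CPT (DMSO vehicle only), 400 cells/well; compounds pin-transferred; ≥48 hr, 37 °C; CellTiter-Glo 30 min RT dark, luminescence read.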
Active calls of the source: *; ? = inconclusive; · = no result shown; [ ] = another dose, or the depositor's remark. Unless noted, calls come from the whole dose curve; as a rule, active = well fitted curve in the direction sought with a large enough effect; inconclusive = small, poorly fitted or top-dose-only effect, or another doubt; inactive = no such curve, though single readings can be large; an effect the other way counts as inactive or inconclusive. Unless noted, % is set by controls: 0 for no effect and ±100 for the full control effect.

SMILES	ALOX12 inh	HT1080-NT tox	HT1080 IDH1KD tx	IL-1B inflam inh	DT40 TDP1 CPT	DT40 TDP1 no CPT
C#CC[N+](C)(CC#CC=C)Cc1ccccc1 (stereo unspecified)	17%	·	·	·	·	·
Cc1nnnn1CCC(=O)N[C@H]1CN(S(C)(=O)=O)C[C@@H]1C(C)C	71%	·	·	·	·	·
CC(C)Cn1c(N)c(C(=O)NCCN2CCOCC2)c2nc3ccccc3nc21	-1%	4%	3%	-61*	?	18µM*
COCC1CCCCN1C(=O)c1cc(COc2ccc3ncccc3c2)on1 (stereo unspecified)	0%	2%	1%	17	1.2µM*	0.92µM*
COC(=O)COc1ccc2c(=O)c(Oc3cccc(C)c3)c(C(F)(F)F)oc2c1	-12%	·	·	·	·	·
Cc1cccc(Cc2cnc(N3C(=N)SC(c4ccccc4)C3=O)s2)c1 (stereo unspecified)	5%	-2%	-15%	29	29µM*	26µM*
COc1ccc(/C=c2/sc3nc(-c4ccccc4)c(-c4ccccc4)n3c2=O)cc1	6%	16%	13%	-2	?	?
COc1ccc(OC)c(C(=O)N2CCC(C(=O)O)CC2)c1	-7%	·	·	·	·	·
CCNC(=S)NN(c1ccccc1)c1ccccc1	?	4%	6%	5	-11%	-7%
CNC(=O)CNC(=O)c1ccc2[nH]c(C)c(C)c2c1	0%	·	·	·	·	·
O=C(CSc1c2c(nc3ccc(Cl)cc13)CCCC2)N1CCN(C(=O)c2ccco2)CC1	-15%	-28%	?	-79*	15µM*	21µM*
Cc1cccc(NC(=O)c2cn(-c3ccccc3)nc2-c2ccccc2)c1	-22%	-5%	1%	-1	?	16µM*
Cc1cc(C)cc(C(=O)NCc2ccco2)c1	13%	·	·	·	·	·
CC1(C(=O)NS(=O)(=O)C2CC2)CCCN(C(=O)c2cccc(OC(F)(F)F)c2)C1 (stereo unspecified)	-3%	1%	18%	-64*	?	3.7µM*
CCNC(=S)Nc1ccc(C)c(S(=O)(=O)Nc2ccccc2OC)c1	-26%	7%	-10%	-16	?	?
CCCC(=O)c1cc(O)c(O)cc1O	1.6µM*	·	·	·	?	17µM*
CCOC(=O)c1cc(-c2ccncc2)nc2c1c(C)nn2C	-25%	?	?	?	?	18µM*
CCCCn1nc(C(=O)N2CCC(n3c(=O)[nH]c4ccccc43)CC2)c2ccccc2c1=O	-42%	·	·	·	·	·
COc1cc(C(=O)NCc2cccnc2)ccc1OCC(=O)Nc1cccc(C(F)(F)F)c1	6%	?	-26%	-7	5.2µM*	3.7µM*
CCOC(=O)/C(C#N)=C/c1c(N2CCCCCC2)nc2ccccn2c1=O	0%	0%	-2%	4	?	21µM*
CCc1nc2ccc(C(=O)NCCC(C)C)cn2c1N(C)Cc1nccs1	?	3%	0%	-21	?	?
O=C(O)c1ccc(F)c(F)c1F	-9%	·	·	·	·	·
O=C(NC[C@H]1Cn2c(-c3ccccc3)cnc2CO1)c1cnccn1	46%[176 µM]	·	·	·	·	·
CCOC(=O)c1cnc(-n2nc(C)cc2C)nc1NC1CCCCC1	?	?	-15%	-100*	4.6µM*	5.2µM*
CC(Oc1ccc(C(C)(C)C)cc1)C(=O)Nc1cccc2cccnc12 (stereo unspecified)	5%	·	·	·	·	·
